Data: PubChem BioAssay
For some of these results: Potency and affinity values are given separately. Active and inactive are the calls of the source. Unless noted, no rule for the calls is given here.

What was measured:
[1] = antimalarial activity against Dd2 strain (AID 2302;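 active = growth inhibition above 50% at the single 2 µM test dose, taken to imply half-maximal potency below 2 µM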;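 also: 0% = DMSO untreated growth and 100% = chloroquine plus artemisinin killed control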); details: P. falciparum Dd2 in RBCs, LDH growth readout, 72 h; at 2 µM; hits give high values
[2] = human hepatoma cell viability loss – ATP luminescence, cytotoxicity control for P. falciparum antimalarial project, primary screen (AID 2303;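 active = inhibition above 50%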;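 also: 0% = DMSO wells and 100% = digitonin-killed cells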); details: HepG2 viability, 24-48 h, at 10 µM, hits give high values
[3] = target: L-lactate dehydrogenase (Plasmodium falciparum (isolate CDC / Honduras)) (UniProt Q27743); assay: PfLDH activity inhibition – cell lysate, 3D7 strain, counter-screen for P. falciparum growth inhibition project (AID 2304);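 also: 0% = vehicle and 100% = reference inhibitor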; details: P. falciparum 3D7 crude extract, LDH APAD/NBT absorbance; at 2 µM; hits give high values
Sequence of L-lactate dehydrogenase (Plasmodium falciparum (isolate CDC / Honduras)) (Q27743 whole entry, looked up): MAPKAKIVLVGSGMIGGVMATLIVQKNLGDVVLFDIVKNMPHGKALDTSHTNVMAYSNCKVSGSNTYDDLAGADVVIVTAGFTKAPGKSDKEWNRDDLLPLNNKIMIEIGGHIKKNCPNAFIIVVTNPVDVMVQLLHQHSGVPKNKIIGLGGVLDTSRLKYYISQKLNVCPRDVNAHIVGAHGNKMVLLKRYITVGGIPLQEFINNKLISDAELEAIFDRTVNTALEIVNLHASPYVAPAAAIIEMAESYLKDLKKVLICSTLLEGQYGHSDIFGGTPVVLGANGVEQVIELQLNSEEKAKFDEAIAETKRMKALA

[4] = inhibition of 3D7 malaria parasite growth – strain 3D7 (AID 2306);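 also: 0% = DMSO wells and 100% = chloroquine plus artemisinin control wells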; details: P. falciparum 3D7 erythrocytic growth, LDH absorbance, 72 h; at 2 µM; hits give high values
[5] = target: Plasmodium falciparum protein kinase 6 (PK6, PF3D7_1337100) (UniProt Q8IDW1); assay: PfPK6 kinase inhibitors, biochemical, TCAMS library (AID 1159586); details: recombinant PfPK6, Kinase-Glo ATP depletion luminescence
Sequence of Plasmodium falciparum protein kinase 6 (PK6, PF3D7_1337100) (Q8IDW1 1-305): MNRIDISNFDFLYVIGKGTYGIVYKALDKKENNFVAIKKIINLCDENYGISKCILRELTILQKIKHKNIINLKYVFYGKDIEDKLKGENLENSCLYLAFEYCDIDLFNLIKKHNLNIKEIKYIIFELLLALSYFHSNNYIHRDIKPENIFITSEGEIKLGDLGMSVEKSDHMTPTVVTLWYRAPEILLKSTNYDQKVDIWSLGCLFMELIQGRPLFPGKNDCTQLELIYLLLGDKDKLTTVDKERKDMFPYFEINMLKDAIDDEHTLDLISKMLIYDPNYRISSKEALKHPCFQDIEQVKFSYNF

[6] = target: Protein kinase 7 (PK7), Plasmodium falciparum 3D7 (PF3D7_0213400) (UniProt Q7YTF7); assay: inhibition of Plasmodium PK7 catalytic activity – biochemical, TCAMS antimalarial set, Kinase-Glo luminescence (AID 1159587); details: recombinant PfPK7, Kinase-Glo ATP depletion luminescence
Sequence of Protein kinase 7 (PK7), Plasmodium falciparum 3D7 (PF3D7_0213400) (Q7YTF7 1-343): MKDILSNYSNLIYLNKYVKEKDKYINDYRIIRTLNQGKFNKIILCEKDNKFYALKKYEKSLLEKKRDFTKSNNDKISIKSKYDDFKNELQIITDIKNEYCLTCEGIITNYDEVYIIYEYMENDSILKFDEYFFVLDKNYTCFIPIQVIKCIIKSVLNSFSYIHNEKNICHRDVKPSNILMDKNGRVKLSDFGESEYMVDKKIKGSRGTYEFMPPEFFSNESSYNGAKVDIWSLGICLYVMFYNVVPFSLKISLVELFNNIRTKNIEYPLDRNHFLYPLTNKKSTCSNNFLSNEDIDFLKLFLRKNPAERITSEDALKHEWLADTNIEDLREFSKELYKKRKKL

[7] = target: Calcium-dependent protein kinase 4 (Plasmodium falciparum (isolate 3D7)) (UniProt Q8IBS5); assay: PfCDPK4 kinase inhibitors, biochemical, TCAMS library (AID 1159588; cut-off not given, nearly all actives have IC50 up to about 0.91 µM); details: recombinant PfCDPK4, Kinase-Glo ATP depletion luminescence
Sequence of Calcium-dependent protein kinase 4 (Plasmodium falciparum (isolate 3D7)) (Q8IBS5 whole entry, looked up): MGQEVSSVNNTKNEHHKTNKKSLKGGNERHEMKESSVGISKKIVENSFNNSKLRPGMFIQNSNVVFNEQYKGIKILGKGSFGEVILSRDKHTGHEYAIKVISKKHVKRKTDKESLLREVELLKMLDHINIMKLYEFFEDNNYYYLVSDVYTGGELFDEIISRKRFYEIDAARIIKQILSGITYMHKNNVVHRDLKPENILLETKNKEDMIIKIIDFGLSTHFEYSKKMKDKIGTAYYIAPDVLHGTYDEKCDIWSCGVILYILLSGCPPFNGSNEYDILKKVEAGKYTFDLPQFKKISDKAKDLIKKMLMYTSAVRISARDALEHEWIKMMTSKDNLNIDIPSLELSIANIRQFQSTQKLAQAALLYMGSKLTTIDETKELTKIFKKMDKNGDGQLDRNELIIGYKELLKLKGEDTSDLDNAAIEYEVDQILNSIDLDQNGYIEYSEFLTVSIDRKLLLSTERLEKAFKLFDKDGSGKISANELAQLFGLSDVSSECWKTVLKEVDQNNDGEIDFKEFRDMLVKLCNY

CCn1c(-c2nonc2N)nc2c(-c3cccc(NC(=O)Nc4ccc(Cl)cc4)c3)ncc(OCCCN)c21
growth inhibition [1]: 72% (active) | inhibition [2]: 26% (inactive) | inhibition [3]: -1% (inactive) | growth inhibition [4]: 96% (active) | outcome [5]: inactive | outcome [6]: inactive | outcome [7]: inactive

O=C(NCCCN1CCCCC1)c1cccc(Nc2nccc(Nc3ccc(Oc4ccccc4)cc3)n2)c1
growth inhibition [1]: 12% (inactive) | inhibition [2]: 47% (inactive) | inhibition [3]: 2% (inactive) | growth inhibition [4]: 96% (active) | outcome [5]: inactive | outcome [6]: inactive | outcome [7]: inactive

CNC(=O)c1ccccc1Nc1nc(Nc2ccc(C(=O)O)cc2)ncc1Cl
growth inhibition [1]: 92% (active) | inhibition [2]: 60% (active) | inhibition [3]: -2% (inactive) | growth inhibition [4]: 92% (active) | outcome [5]: inactive | outcome [6]: inactive | outcome [7]: inactive

NCCCOc1cnc(-c2ccccc2)c2nc(-c3nonc3N)n(CCc3ccccc3)c12
growth inhibition [1]: 86% (active) | inhibition [2]: 56% (active) | inhibition [3]: -4% (inactive) | growth inhibition [4]: 93% (active) | outcome [5]: inactive | outcome [6]: inactive | outcome [7]: inactive

Cc1ccc(Nc2nccc(N(C)c3ccc4c(c3)nc(NC(=O)Cc3ccc(Cl)c(Cl)c3)n4C)n2)cc1S(N)(=O)=O
growth inhibition [1]: 60% (active) | inhibition [2]: 71% (active) | inhibition [3]: 0% (inactive) | growth inhibition [4]: 94% (active) | outcome [5]: inactive | outcome [6]: inactive | outcome [7]: inactive

Nc1ncc(-c2cn[nH]c2)cc1-c1nc2ccc(F)cc2[nH]1
growth inhibition [1]: 53% (active) | inhibition [2]: 38% (inactive) | inhibition [3]: -3% (inactive) | growth inhibition [4]: 101% (active) | outcome [5]: inactive | outcome [6]: inactive | outcome [7]: inactive

Cc1cccc2[nH]c(-c3cc(-c4cn[nH]c4)cnc3N)nc12
growth inhibition [1]: 93% (active) | inhibition [2]: 37% (inactive) | inhibition [3]: 0% (inactive) | growth inhibition [4]: 101% (active) | outcome [5]: inactive | outcome [6]: inactive | outcome [7]: inactive

CN(C)Cc1ccc(-c2ccc3c(Nc4ccc(Cl)cc4F)ccnc3c2)o1
growth inhibition [1]: 99% (active) | inhibition [2]: 13% (inactive) | inhibition [3]: -3% (inactive) | growth inhibition [4]: 100% (active) | outcome [5]: inactive | outcome [6]: inactive | outcome [7]: inactive

CC(C)(CNC(=O)C1CCN(CCOc2ccc(F)c(F)c2)CC1)c1nc(-c2ccc(Cl)c(O)c2)c(-c2ccncc2)[nH]1
growth inhibition [1]: 19% (inactive) | inhibition [2]: 41% (inactive) | inhibition [3]: -1% (inactive) | growth inhibition [4]: 101% (active) | outcome [5]: inactive | outcome [6]: inactive | outcome [7]: inactive

CC(C)(CN)c1nc(-c2ccc(Cl)c(O)c2)c(-c2ccncc2)[nH]1
growth inhibition [1]: 98% (active) | inhibition [2]: 34% (inactive) | inhibition [3]: 0% (inactive) | growth inhibition [4]: 97% (active) | outcome [5]: inactive | outcome [6]: inactive | outcome [7]: inactive

CC(=O)Nc1cccc(Nc2nccc(Nc3ccc(Oc4ccccc4)cc3)n2)c1
growth inhibition [1]: 99% (active) | inhibition [2]: 15% (inactive) | inhibition [3]: -6% (inactive) | growth inhibition [4]: 101% (active) | outcome [5]: inactive | outcome [6]: inactive | outcome [7]: inactive

O=C(NCCN1CCC(c2ccncc2)CC1)c1ccc(Nc2nccc(Nc3ccc(Oc4ccccc4)cc3)n2)cc1
growth inhibition [1]: 90% (active) | inhibition [2]: 17% (inactive) | inhibition [3]: 1% (inactive) | growth inhibition [4]: 102% (active) | outcome [5]: inactive | outcome [6]: inactive | outcome [7]: inactive

c1cncc(Oc2ccc(Nc3ccnc4cc(-c5cccc(CNCCN6CCOCC6)c5)ccc34)cc2)c1
growth inhibition [1]: 99% (active) | inhibition [2]: 14% (inactive) | inhibition [3]: 4% (inactive) | growth inhibition [4]: 101% (active) | outcome [5]: inactive | outcome [6]: inactive | outcome [7]: inactive

COc1ccc(-c2cnc3[nH]cc(-c4ccncc4)c3c2)cc1OC
growth inhibition [1]: 97% (active) | inhibition [2]: 52% (active) | inhibition [3]: -2% (inactive) | growth inhibition [4]: 98% (active) | outcome [5]: inactive | outcome [6]: inactive | outcome [7]: inactive

CCn1c(-c2nonc2N)nc2c(-c3ccc(CO)o3)ncc(OCCCN)c21
growth inhibition [1]: 97% (active) | inhibition [2]: -12% (inactive) | inhibition [3]: -3% (inactive) | growth inhibition [4]: 93% (active) | outcome [5]: inactive | outcome [6]: inactive | outcome [7]: inactive

CS(=O)(=O)Cc1ccc(Nc2nccc(-c3c(-c4cccc(NC(=O)c5c(F)cccc5F)c4)nn4ncccc34)n2)cc1
growth inhibition [1]: 93% (active) | inhibition [2]: 86% (active) | inhibition [3]: 1% (inactive) | growth inhibition [4]: 97% (active) | outcome [5]: inactive | outcome [6]: inactive | outcome [7]: inactive

O=C(NCCCN1CCOCC1)c1cccc(Nc2nccc(Nc3ccc(Oc4ccccc4)cc3)n2)c1
growth inhibition [1]: 22% (inactive) | inhibition [2]: 34% (inactive) | inhibition [3]: -9% (inactive) | growth inhibition [4]: 98% (active) | outcome [5]: inactive | outcome [6]: inactive | outcome [7]: inactive

CC(C)(CN)c1nc(-c2ccc(Br)c(O)c2)c(-c2ccncc2)[nH]1
growth inhibition [1]: 97% (active) | inhibition [2]: 31% (inactive) | inhibition [3]: 0% (inactive) | growth inhibition [4]: 96% (active) | outcome [5]: inactive | outcome [6]: inactive | outcome [7]: inactive

CN1CCN(c2ccc(Nc3ncc(Cl)c(Nc4cccnc4C(N)=O)n3)cc2)CC1
growth inhibition [1]: 97% (active) | inhibition [2]: 99% (active) | inhibition [3]: -1% (inactive) | growth inhibition [4]: 95% (active) | outcome [5]: inactive | outcome [6]: inactive | outcome [7]: inactive

CN1CCN(CCCNCc2cccc(Nc3nccc(Nc4ccc(Oc5ccccc5)cc4)n3)c2)CC1
growth inhibition [1]: 80% (active) | inhibition [2]: 97% (active) | inhibition [3]: -2% (inactive) | growth inhibition [4]: 100% (active) | outcome [5]: inactive | outcome [6]: inactive | outcome [7]: inactive

COc1ccc(-c2cnc3ccc(NCCCO)nn23)cc1OC
growth inhibition [1]: 90% (active) | inhibition [2]: 9% (inactive) | inhibition [3]: -1% (inactive) | growth inhibition [4]: 98% (active) | outcome [5]: inactive | outcome [6]: inactive | outcome [7]: inactive

Nc1ncc(-c2cn[nH]c2)cc1-c1nc2ccc(Cl)cc2[nH]1
growth inhibition [1]: 100% (active) | inhibition [2]: 46% (inactive) | inhibition [3]: -5% (inactive) | growth inhibition [4]: 101% (active) | outcome [5]: inactive | outcome [6]: inactive | outcome [7]: inactive

COCCNCc1ncsc1-c1ccc2c(Nc3cc(O)c(Cl)cc3F)ccnc2c1
growth inhibition [1]: 92% (active) | inhibition [2]: 0% (inactive) | inhibition [3]: -5% (inactive) | growth inhibition [4]: 101% (active) | outcome [5]: inactive | outcome [6]: inactive | outcome [7]: inactive

c1ccc(Oc2ccc(Nc3ccnc(Nc4ccc5cn[nH]c5c4)n3)cc2)cc1
growth inhibition [1]: 33% (inactive) | inhibition [2]: 6% (inactive) | inhibition [3]: -7% (inactive) | growth inhibition [4]: 94% (active) | outcome [5]: inactive | outcome [6]: inactive | outcome [7]: inactive

Oc1cccc(Nc2ccnc3cc(-c4ccncc4)ccc23)c1
growth inhibition [1]: 99% (active) | inhibition [2]: 8% (inactive) | inhibition [3]: 1% (inactive) | growth inhibition [4]: 101% (active) | outcome [5]: inactive | outcome [6]: inactive | outcome [7]: inactive

CN(C)CCOc1ccc(-c2cc(-c3ccnc(N)n3)c(-c3ccc(Cl)c(O)c3)o2)cc1
growth inhibition [1]: 91% (active) | inhibition [2]: 14% (inactive) | inhibition [3]: 5% (inactive) | growth inhibition [4]: 101% (active) | outcome [5]: inactive | outcome [6]: inactive | outcome [7]: inactive

CS(=O)(=O)CCNCc1cccc(-c2ccc3c(Nc4cc(O)c(Cl)cc4F)ccnc3c2)c1
growth inhibition [1]: 100% (active) | inhibition [2]: 9% (inactive) | inhibition [3]: -7% (inactive) | growth inhibition [4]: 101% (active) | outcome [5]: inactive | outcome [6]: inactive | outcome [7]: inactive

NCc1ccc(Nc2nccc(Nc3ccc(-c4ccccc4)cc3)n2)cc1
growth inhibition [1]: 98% (active) | inhibition [2]: 47% (inactive) | inhibition [3]: -1% (inactive) | growth inhibition [4]: 101% (active) | outcome [5]: inactive | outcome [6]: inactive | outcome [7]: inactive

CC(C)(CNCc1ccc(Cl)cc1)c1nc(-c2ccc(Cl)c(O)c2)c(-c2ccncc2)[nH]1
growth inhibition [1]: 98% (active) | inhibition [2]: 86% (active) | inhibition [3]: 5% (inactive) | growth inhibition [4]: 101% (active) | outcome [5]: inactive | outcome [6]: inactive | outcome [7]: inactive

COc1ccc(Nc2ncc3c(-c4cccc(NC(=O)Cc5cccc(O)c5)c4)c[nH]c3n2)cc1OC
growth inhibition [1]: 96% (active) | inhibition [2]: 44% (inactive) | inhibition [3]: -6% (inactive) | growth inhibition [4]: 101% (active) | outcome [5]: inactive | outcome [6]: inactive | outcome [7]: inactive

CN(C(=O)c1cc2c(-c3cncnc3)cccc2[nH]1)c1ccccc1
growth inhibition [1]: 99% (active) | inhibition [2]: 1% (inactive) | inhibition [3]: 0% (inactive) | growth inhibition [4]: 92% (active) | outcome [5]: inactive | outcome [6]: inactive | outcome [7]: inactive

CN1CCN(c2ccc(Nc3nccc(-c4c(-c5cccc(NC(=O)c6c(F)cccc6F)c5)nn5ccccc45)n3)cc2)CC1
growth inhibition [1]: 98% (active) | inhibition [2]: 86% (active) | inhibition [3]: -3% (inactive) | growth inhibition [4]: 98% (active) | outcome [5]: inactive | outcome [6]: inactive

COCCNCc1cccc(-c2ccc3c(Nc4ccc(Oc5cccnc5)cc4)ccnc3c2)c1
growth inhibition [1]: 99% (active) | inhibition [2]: 58% (active) | inhibition [3]: -5% (inactive) | growth inhibition [4]: 100% (active) | outcome [5]: inactive | outcome [6]: inactive | outcome [7]: inactive

CC(C)(CNC(=O)C1CCN(CCOc2ccc(Cl)cc2)CC1)c1nc(-c2ccc(Cl)c(O)c2)c(-c2ccncc2)[nH]1
growth inhibition [1]: 5% (inactive) | inhibition [2]: 40% (inactive) | inhibition [3]: 7% (inactive) | growth inhibition [4]: 102% (active) | outcome [5]: inactive | outcome [6]: inactive | outcome [7]: inactive

O=C(NCC(c1ccc(C(F)(F)F)cc1)N1CCCC1)c1cc(-c2ccncc2)c(-c2cccc(O)c2)o1 (stereo not given)
growth inhibition [1]: 53% (active) | inhibition [2]: 9% (inactive) | inhibition [3]: 0% (inactive) | growth inhibition [4]: 95% (active) | outcome [5]: inactive | outcome [6]: inactive

O=C(NCCN1CCCC1)c1cccc(Nc2nccc(Nc3ccc(Oc4ccccc4)cc3)n2)c1
growth inhibition [1]: 18% (inactive) | inhibition [2]: 33% (inactive) | inhibition [3]: -3% (inactive) | growth inhibition [4]: 100% (active) | outcome [5]: inactive | outcome [6]: inactive | outcome [7]: inactive
